In PubChem BioAssay (Tox21):
Results filed as inconclusive are left out. Values without a mark were called inactive. Active and inactive are the calls of the source. Calls follow the shape of the full dose curve.

Assay: p53 small molecule agonists, cell-based qHTS assay with human liver microsomes: qHTS cell viability counter screen (AID 1963579); also: potency is read from the fitted curve at half-maximal effect
Conditions: p53RE-bla HCT-116 viability, ATP luminescence, 16 h, HLM; series mostly up to 66 µM; activity change, negative = cytotoxicity: at the top concentration
In short: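 HLM-supplemented (0.5 mg/mL final) and NADPH-supplemented (0.5 mg/mL final) p53RE-bla cultures, 4,000 cells per well, were dosed with compounds in DMSO for 16 h at 37 C; luminescent ATP detection (CellTiter-Glo, 30 min, room temperature) quantified surviving cells.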
% is scaled to controls: 0 for no effect and ±100 for the full control effect.
Also: nearly all actives have a fitted effect of over 45% in size.

Question: With Cc1cc(C)c(NC(=O)CN(CC(=O)O)CC(=O)O)c(C)c1Br as the compound, how does the “activity change, negative = cytotoxicity” value read?
Answer: The value was 11.4% [at 30.3 µM].

Question: Which “activity change, negative = cytotoxicity” value does the source give for O=C(O)Cc1c(Cl)ccc(Cl)c1Cl here?
Answer: Its value is 4.65%.

Question: With COc1ccc(C2C(=O)c3ccccc3C2=O)cc1 as the compound, how does the “activity change, negative = cytotoxicity” value read?
Answer: Its value is -1.89% [at 30.3 µM].

Question: For O=c1cc(-c2ccccc2)oc2ccc3ccccc3c12, which “activity change, negative = cytotoxicity” value is on record?
Answer: Its value is -21.9%.

Question: For CN(C)CCc1c[nH]c2ccc(C[C@H]3COC(=O)N3)cc12, which “activity change, negative = cytotoxicity” value is on record?
Answer: The value was -5.53% [at 30.3 µM].

Question: With O=CN1CCCCC1 as the compound, how does the “activity change, negative = cytotoxicity” value read?
Answer: Its value is -14.7%.

Question: Which “activity change, negative = cytotoxicity” value does the source give for CCOC(=O)COc1cc(-n2ncc(C(F)(F)F)c(C)c2=O)c(F)cc1Cl here?
Answer: Its value is -1.46%.

Question: For Cc1cccc([N+](=O)[O-])c1C(=O)O, which “activity change, negative = cytotoxicity” value is on record?
Answer: The value was -7.77%.

Question: For c1ccc(C(O[C@H]2CCCN(CCc3ccc4c(c3)OCO4)C2)c2ccccc2)cc1, which “activity change, negative = cytotoxicity” value is on record?
Answer: Its value is 4.47% [at 30.3 µM].

Question: For CCC(C)CCCC(C)(C)O (stereo not given), which “activity change, negative = cytotoxicity” value is on record?
Answer: The value was -1.87%.

Question: Which “activity change, negative = cytotoxicity” value does the source give for CCCCCCOC(=O)CCCCC(=O)OCCCCCC here?
Answer: The value was -1.23%.

Question: Which “activity change, negative = cytotoxicity” value does the source give for CCOc1ccc(NC(=O)OC(C)C)cc1OCC here?
Answer: The value was 1.79%.

Question: With C[C@@]12C(=O)OC(=O)[C@]1(C)C1CCC2O1 as the compound, how does the “activity change, negative = cytotoxicity” value read?
Answer: The value was 51.3% [at 30.3 µM].

Question: Which “activity change, negative = cytotoxicity” value does the source give for CC(=O)OC1CCCCC1 here?
Answer: Its value is -0.228%.

Question: With CCOC(=O)C(C)(C)C as the compound, how does the “activity change, negative = cytotoxicity” value read?
Answer: The value was -12.1%.

Question: For COc1cc2nc(Cl)nc(N)c2cc1OC, which “activity change, negative = cytotoxicity” value is on record?
Answer: The value was -5.31% [at 30.3 µM].

Question: Which “activity change, negative = cytotoxicity” value does the source give for CCN(CC)c1ccc(C=O)cc1 here?
Answer: Its value is 0.262%.

Question: Which “activity change, negative = cytotoxicity” value does the source give for COc1ccc(C)cc1[N+](=O)[O-] here?
Answer: Its value is 0.0067%.

Question: With O=C1c2ccccc2C(=O)C1(O)O as the compound, how does the Potency read?
Answer: Its Potency is 36.5 µM (active).

Question: For CCCCCCCCCCCC(C)=O, which “activity change, negative = cytotoxicity” value is on record?
Answer: Its value is 5.26%.

Question: With CCOC(=O)CCC(=O)OCC as the compound, how does the “activity change, negative = cytotoxicity” value read?
Answer: The value was -0.473%.

Assay: p53 small molecule agonists, cell-based qHTS assay with rat liver microsomes: qHTS cell viability counter screen (AID 1963580)
Conditions: p53RE-bla HCT-116 + rat microsomes, ATP viability, 16 h; series mostly up to 66 µM; activity change, negative = cytotoxicity: at the top concentration
In short: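 Viability is assessed in parallel with the p53 reporter read: HCT-116 p53RE-bla cells receive compounds plus rat microsomes and NADPH (0.5 mg/mL final apiece), incubate 16 h at 37 C, and then CellTiter-Glo luminescence is recorded.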

Question: With Cc1cc(C)c(NC(=O)CN(CC(=O)O)CC(=O)O)c(C)c1Br as the compound, how does the “activity change, negative = cytotoxicity” value read?
Answer: Its value is 1.01% [at 30.3 µM].

Question: For CC(=O)c1c(C)cc(C(C)(C)C)cc1C, which “activity change, negative = cytotoxicity” value is on record?
Answer: Its value is 5.43%.

Question: Which “activity change, negative = cytotoxicity” value does the source give for O=C(O)Cc1c(Cl)ccc(Cl)c1Cl here?
Answer: The value was -0.803%.

Question: For COc1ccc(C2C(=O)c3ccccc3C2=O)cc1, which “activity change, negative = cytotoxicity” value is on record?
Answer: The value was 3.07% [at 30.3 µM].

Question: With CCCCCc1ccco1 as the compound, how does the “activity change, negative = cytotoxicity” value read?
Answer: The value was 1.41% [at 30.3 µM].

Question: With CN(CCOc1ccc(NS(C)(=O)=O)cc1)CCc1ccc(NS(C)(=O)=O)cc1 as the compound, how does the “activity change, negative = cytotoxicity” value read?
Answer: Its value is -7.8% [at 30.3 µM].

Question: With Cc1ncc(CO)c(C=O)c1O as the compound, how does the “activity change, negative = cytotoxicity” value read?
Answer: Its value is 1.29% [at 30.3 µM].

Question: With O=CN1CCCCC1 as the compound, how does the “activity change, negative = cytotoxicity” value read?
Answer: Its value is -2.17%.

Question: With CCOC(=O)COc1cc(-n2ncc(C(F)(F)F)c(C)c2=O)c(F)cc1Cl as the compound, how does the “activity change, negative = cytotoxicity” value read?
Answer: The value was -1.36%.

Question: With Oc1ccc(-c2ccc(O)cc2)cc1 as the compound, how does the “activity change, negative = cytotoxicity” value read?
Answer: The value was 2.49%.

Question: For Cc1cccc([N+](=O)[O-])c1C(=O)O, which “activity change, negative = cytotoxicity” value is on record?
Answer: The value was 2.3%.

Question: For c1ccc(C(O[C@H]2CCCN(CCc3ccc4c(c3)OCO4)C2)c2ccccc2)cc1, which “activity change, negative = cytotoxicity” value is on record?
Answer: The value was -0.35% [at 30.3 µM].

Question: For CC(CCc1ccc(O)cc1)NCCc1ccc(O)c(O)c1 (stereo not given), which “activity change, negative = cytotoxicity” value is on record?
Answer: The value was 1.32% [at 30.3 µM].

Question: With CCC(C)CCCC(C)(C)O (stereo not given) as the compound, how does the “activity change, negative = cytotoxicity” value read?
Answer: Its value is 1.78%.

Question: Which “activity change, negative = cytotoxicity” value does the source give for CCCCCCOC(=O)CCCCC(=O)OCCCCCC here?
Answer: The value was 1.04%.

Question: For CCOc1ccc(NC(=O)OC(C)C)cc1OCC, which “activity change, negative = cytotoxicity” value is on record?
Answer: Its value is -19.3%.

Question: With CC(C)C(=O)OCc1ccccc1 as the compound, how does the “activity change, negative = cytotoxicity” value read?
Answer: The value was 1.12%.

Question: For CN(C)[C@@H]1C(=O)C(C(=O)NCN2CCCC2)=C(O)[C@@]2(O)C(=O)C3=C(O)c4c(O)cccc4[C@@](C)(O)C3C[C@@H]12 (stereo not given in full), which “activity change, negative = cytotoxicity” value is on record?
Answer: Its value is -8.28% [at 30.3 µM].

Question: Which “activity change, negative = cytotoxicity” value does the source give for CC(=O)OC1CCCCC1 here?
Answer: Its value is -1.78%.

Question: For CCOC(=O)C(C)(C)C, which “activity change, negative = cytotoxicity” value is on record?
Answer: The value was -3.83%.

Question: For CCCCCCCCN(C)CCCCCCCC, which “activity change, negative = cytotoxicity” value is on record?
Answer: Its value is 3.93%.

Question: With COc1cc2nc(Cl)nc(N)c2cc1OC as the compound, how does the “activity change, negative = cytotoxicity” value read?
Answer: Its value is -0.473% [at 30.3 µM].

Question: Which “activity change, negative = cytotoxicity” value does the source give for CCN(CC)c1ccc(C=O)cc1 here?
Answer: Its value is 1.75%.

Question: For COc1ccc(C)cc1[N+](=O)[O-], which “activity change, negative = cytotoxicity” value is on record?
Answer: Its value is -8.35%.

Question: With CCOc1cccc(N)c1 as the compound, how does the “activity change, negative = cytotoxicity” value read?
Answer: The value was 2.75%.

Question: With CCOC(=O)CCC(=O)OCC as the compound, how does the “activity change, negative = cytotoxicity” value read?
Answer: Its value is 0.195%.

Question: For C=CC(OCC)OCC, which “activity change, negative = cytotoxicity” value is on record?
Answer: The value was -3.24%.

Question: For CN1CCC[C@@H]1Cc1c[nH]c2ccc(CCS(=O)(=O)c3ccccc3)cc12, which “activity change, negative = cytotoxicity” value is on record?
Answer: The value was 15% [at 30.3 µM].

Question: For CCCCCCCCCC(=O)OCC, which “activity change, negative = cytotoxicity” value is on record?
Answer: Its value is 1.14%.
